Hit rate of the full screen: of about 5,500 compounds, about 2,000 (36%) were called active. Another 18% or so got no clear call; they are omitted. No stated cut-off is given here; in the data, active means normalized growth mostly below about 0.91 (no sharp cut-off); inconclusive means no clear call, values can overlap the other calls; inactive means mostly above about 0.92. Some of the results follow.
Test: chemical genetic growth profiling, strain panel (AID 1159580);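 further: tested at 20 µM; growth read once vehicle control cultures reached saturation at 30 °C; 1 = growth at the plate median or of vehicle wells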
Details: growth OD

Measured: normalized growth

CNCc1ccccc1
inactive: S. cerevisiae deletion strains, locus YJR066W, strain TOR1, stronger effect = lower value 0.978 | S. cerevisiae deletion strains, locus YKL009W, strain mrt4, stronger effect = lower value 0.999 | S. cerevisiae deletion strains, locus YKL068W, stronger effect = lower value 0.981 | S. cerevisiae deletion strains, locus YKL085W, strain MDH1 (second series), stronger effect = lower value 0.976 | S. cerevisiae deletion strains, locus YKL085W, strain MDH1, stronger effect = lower value 0.976 | S. cerevisiae deletion strains, locus YKL160W, strain elf1, stronger effect = lower value 1 | S. cerevisiae deletion strains, locus YKL190W, strain CNB1, stronger effect = lower value 0.996 | S. cerevisiae deletion strains, locus YKR001C, strain vps1, stronger effect = lower value 1.04 | S. cerevisiae deletion strains, locus YKR026C, strain gcn3, stronger effect = lower value 1.03 | S. cerevisiae deletion strains, locus YKR091W, strain srl3, stronger effect = lower value 1.02 | S. cerevisiae deletion strains, locus YLL001W, strain dnm1, stronger effect = lower value 1.02 | S. cerevisiae deletion strains, locus YLL026W, stronger effect = lower value 1.01 | S. cerevisiae deletion strains, locus YLL041C, strain sdh2, stronger effect = lower value 1.02 | S. cerevisiae deletion strains, locus YLR027C, strain aat2, stronger effect = lower value 0.997 | S. cerevisiae deletion strains, locus YLR039C, strain RIC1, stronger effect = lower value 1.01 | S. cerevisiae deletion strains, locus YLR058C, strain SHM2, stronger effect = lower value 0.973 | S. cerevisiae deletion strains, locus YLR102C, strain apc9, stronger effect = lower value 0.99 | S. cerevisiae deletion strains, locus YLR113W, strain HOG1, stronger effect = lower value 0.981 | S. cerevisiae deletion strains, locus YLR221C, strain rsa3, stronger effect = lower value 1.01 | S. cerevisiae deletion strains, locus YLR258W, strain gsy2, stronger effect = lower value 1.03 | S. cerevisiae deletion strains, locus YLR262C, strain YPT6 (second series), stronger effect = lower value 1.01 | S. cerevisiae deletion strains, locus YLR262C, strain YPT6, stronger effect = lower value 1 | S. cerevisiae deletion strains, locus YLR268W, strain sec22, stronger effect = lower value 1.03 | S. cerevisiae deletion strains, locus YLR320W, strain mms22, stronger effect = lower value 1.02 | S. cerevisiae deletion strains, locus YLR330W, strain CHS5, stronger effect = lower value 0.999 | S. cerevisiae deletion strains, locus YLR342W, strain FKS1 (second series), stronger effect = lower value 1.05 | S. cerevisiae deletion strains, locus YLR342W, strain FKS1, stronger effect = lower value 1.02 | S. cerevisiae deletion strains, locus YLR357W, strain rsc2, stronger effect = lower value 1.02 | S. cerevisiae deletion strains, locus YLR370C, strain arc18, stronger effect = lower value 1.02 | S. cerevisiae deletion strains, locus YLR371W, strain rom2, stronger effect = lower value 0.999 | S. cerevisiae deletion strains, locus YLR384C, strain iki3, stronger effect = lower value 1 | S. cerevisiae deletion strains, locus YLR418C, strain cdc73, stronger effect = lower value 0.991 | S. cerevisiae deletion strains, locus YML016C, strain PPZ1, stronger effect = lower value 0.996 | S. cerevisiae deletion strains, locus YML032C, strain rad52, stronger effect = lower value 0.949 | S. cerevisiae deletion strains, locus YML120C, strain ndi1, stronger effect = lower value 1.02 | S. cerevisiae deletion strains, locus YML124C, strain tub3, stronger effect = lower value 0.983 | S. cerevisiae deletion strains, locus YMR058W, strain fet3, stronger effect = lower value 0.97 | S. cerevisiae deletion strains, locus YMR078C, strain ctf18, stronger effect = lower value 0.987 | S. cerevisiae deletion strains, locus YMR125W, strain sto1, stronger effect = lower value 1.02 | S. cerevisiae deletion strains, locus YMR129W, stronger effect = lower value 1.02 | S. cerevisiae deletion strains, locus YMR205C, strain PFK2, stronger effect = lower value 1.03 | S. cerevisiae deletion strains, locus YMR223W, strain ubp8, stronger effect = lower value 0.969 | S. cerevisiae deletion strains, locus YMR231W, strain pep5, stronger effect = lower value 0.99 | S. cerevisiae deletion strains, locus YMR263W, strain SAP30, stronger effect = lower value 0.992 | S. cerevisiae deletion strains, locus YMR307W, strain GAS1, stronger effect = lower value 0.914 | S. cerevisiae deletion strains, locus YNL067W, strain RPL9B, stronger effect = lower value 0.984 | S. cerevisiae deletion strains, locus YNL071W, strain lat1, stronger effect = lower value 1.03 | S. cerevisiae deletion strains, locus YNL153C, strain GIM3, stronger effect = lower value 0.978 | S. cerevisiae deletion strains, locus YNL183C, strain NPR1, stronger effect = lower value 0.91 | S. cerevisiae deletion strains, locus YNL209W, strain ssb2, stronger effect = lower value 1.01 | S. cerevisiae deletion strains, locus YNL233W, strain BNI4, stronger effect = lower value 1.01 | S. cerevisiae deletion strains, locus YNL248C, strain rpa49, stronger effect = lower value 1.03 | S. cerevisiae deletion strains, locus YNL250W, strain rad50, stronger effect = lower value 0.981 | S. cerevisiae deletion strains, locus YNL271C, strain bni1, stronger effect = lower value 0.994 | S. cerevisiae deletion strains, locus YNL298W, strain CLA4, stronger effect = lower value 0.988 | S. cerevisiae deletion strains, locus YNL307C, strain MCK1, stronger effect = lower value 1.01 | S. cerevisiae deletion strains, locus YNL322C, strain KRE1 (second series), stronger effect = lower value 1.02 | S. cerevisiae deletion strains, locus YNL322C, strain KRE1, stronger effect = lower value 0.994 | S. cerevisiae deletion strains, locus YNR049C, strain mso1, stronger effect = lower value 1.02 | S. cerevisiae deletion strains, locus YNR052C, strain pop2, stronger effect = lower value 0.991 | S. cerevisiae deletion strains, locus YOL006C, strain TOP1, stronger effect = lower value 1.1 | S. cerevisiae deletion strains, locus YOL012C, strain htz1 1.52 | S. cerevisiae deletion strains, locus YOL147C, strain pex11, stronger effect = lower value 0.989 | S. cerevisiae deletion strains, locus YOR001W, strain rrp6, stronger effect = lower value 1.01 | S. cerevisiae deletion strains, locus YOR061W, strain CKA2, stronger effect = lower value 0.983 | S. cerevisiae deletion strains, locus YOR069W, strain VPS5, stronger effect = lower value 1 | S. cerevisiae deletion strains, locus YOR070C, strain gyp1, stronger effect = lower value 1.01 | S. cerevisiae deletion strains, locus YOR080W, strain dia2, stronger effect = lower value 1.02 | S. cerevisiae deletion strains, locus YOR083W, strain WHI5, stronger effect = lower value 1.01 | S. cerevisiae deletion strains, locus YOR106W, strain vam3, stronger effect = lower value 1.04 | S. cerevisiae deletion strains, locus YOR136W, strain idh2, stronger effect = lower value 0.996 | S. cerevisiae deletion strains, locus YOR144C, strain elg1, stronger effect = lower value 0.991 | S. cerevisiae deletion strains, locus YOR184W, strain ser1, stronger effect = lower value 1 | S. cerevisiae deletion strains, locus YOR231W, strain MKK1, stronger effect = lower value 0.987 | S. cerevisiae deletion strains, locus YOR265W, strain rbl2, stronger effect = lower value 1.01 | S. cerevisiae deletion strains, locus YOR270C, strain vph1, stronger effect = lower value 1.08 | S. cerevisiae deletion strains, locus YOR290C, strain snf2, stronger effect = lower value 1.02 | S. cerevisiae deletion strains, locus YOR316C, strain cot1, stronger effect = lower value 0.986 | S. cerevisiae deletion strains, locus YPL051W, strain arl3, stronger effect = lower value 1 | S. cerevisiae deletion strains, locus YPL055C, strain LGE1, stronger effect = lower value 0.993 | S. cerevisiae deletion strains, locus YPL078C, strain atp4, stronger effect = lower value 1.02 | S. cerevisiae deletion strains, locus YPL106C, strain sse1, stronger effect = lower value 1.01 | S. cerevisiae deletion strains, locus YPL240C, strain hsp82, stronger effect = lower value 1.02 | S. cerevisiae deletion strains, locus YPL241C, strain CIN2, stronger effect = lower value 0.995 | S. cerevisiae deletion strains, locus YPL256C, strain CLN2, stronger effect = lower value 0.973 | S. cerevisiae deletion strains, locus YPR119W, strain clb2, stronger effect = lower value 0.991 | S. cerevisiae deletion strains, locus YPR141C, strain kar3, stronger effect = lower value 0.975 | S. cerevisiae deletion strains, locus YPR163C, strain tif3, stronger effect = lower value 0.979 | S. cerevisiae deletion strains, locus YPR167C, strain met16, stronger effect = lower value 0.982 | S. cerevisiae deletion strains, strain wtn01, stronger effect = lower value 1.06 | S. cerevisiae strains, strain wild type, stronger effect = lower value 0.992
